{"source": "PubChem BioAssay (NCI)", "note": "The panel holds about 83,000 compounds, 20% with a hit somewhere; the sample as a whole holds those more often.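 Single-dose data. Exposure time 48 hours. Values below 10 considered active.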 A number with no mark means an inactive call. Calls of active or inactive are those of the source."}
{"system": "HL-60(TB) leukemia", "assay": "NCI-60 one-dose screen, 48 h (100 = growth as untreated, 0 = no growth, -100 = all killed)", "conditions": "10 µM unless noted"}
{"smiles": "COc1ccc(/C=C(/C(=O)c2ccc(Cl)cc2)C(=O)C(F)(F)F)cc1", "growth": "106%"}
{"smiles": "CCOC(=O)CCN(C(=O)Nc1ccccc1)C1CCCCC1", "growth": "113%"}
{"smiles": "O=C1NC(=O)[C@@H](c2cn3c4c(cccc24)CCC3)[C@@H]1c1c[nH]c2ccccc12", "growth": "-21% (active)"}
{"smiles": "COCCc1n(Cc2ccc3ccccc3c2)c2ccccc2[n+]1Cc1ccc2ccccc2c1", "growth": "-62.4% (active)"}
{"smiles": "N=C(N)c1ccc(-c2ccc(-c3ccc(Cl)cn3)s2)cc1", "growth": "-45.8% (active)"}
{"smiles": "COc1cc(C(=O)/C=C/c2cccnc2Nc2ccccc2)cc(OC)c1OC", "growth": "-31.2% (active)"}
{"smiles": "Nc1cc(N)c2nc(-c3ccccc3)c(NCCc3ccc(Cl)c(Cl)c3)nc2c1", "growth": "-10.5% (active)"}
{"smiles": "CCc1ccc(-c2ccc(COc3ccc(CC4SC(=O)NC4=O)cc3)cc2)cc1", "note": "(stereo not given)", "growth": "88.1%"}
{"smiles": "CC12CCC(/C(=C/NNc3ccc([N+](=O)[O-])cc3[N+](=O)[O-])C1=O)C2(C)C", "note": "(stereo not given)", "growth": "110%"}
{"smiles": "COc1cccc(/C=N/NC(=O)c2ccccc2Nc2ccnc(C(F)(F)F)c2)c1O", "growth": "34.8%"}
{"smiles": "O=C(Nc1ccc(Cl)c(Cl)c1)NC(CO)(CO)CO", "growth": "102%"}
{"smiles": "CC(C)(C)c1ccc(O)c(Br)c1", "growth": "156%"}
{"smiles": "c1ccc(-c2nn(-c3ccccc3)[n+](-c3ccccc3-c3ccccc3)n2)cc1", "growth": "-31.4% (active)"}
{"smiles": "c1cc2cccc3c4cccc5cccc(c(c1)c23)c54", "growth": "109%"}
{"smiles": "C=C(C)[C@@H]1CC[C@]2(CO)CC[C@]3(C)[C@H](CC[C@@H]4[C@@]5(C)CCC(NCCc6ccc(O)cc6)C(C)(C)[C@@H]5CC[C@]43C)[C@@H]12", "note": "(stereo not given in full)", "growth": "-50.4% (active)"}
{"smiles": "COC(=O)CC(=O)C(=O)OC", "growth": "100%"}
{"smiles": "O=C(NCCCN1CCN(CCCNC(=O)C2CCCCC2)CC1)C1CCCCC1", "growth": "98.9%"}
{"smiles": "Clc1nc(-c2ccccn2)nc2sc3c(c12)CCCCCC3", "growth": "96%"}
{"smiles": "Nc1ccc(N=Nc2ccccc2)c2cc(S(=O)(=O)O)ccc12", "growth": "103%"}
{"smiles": "c1ccc(Cn2nc3c(c2-c2ccccc2)-c2oncc2CC3)cc1", "growth": "92.2%"}
{"smiles": "Cc1cnc(Nc2ccc(OCCN3CCCC3)cc2)nc1Nc1cccc(S(=O)(=O)NC(C)(C)C)c1", "growth": "-39.7% (active)"}
{"smiles": "COc1cccc(-c2nc3sccn3c2-c2ccnc(NCCNS(=O)(=O)c3ccccc3)c2)c1", "growth": "-18.1% (active)"}
{"smiles": "CN1CCN(c2ccc(Nc3ncc(Cl)c(NC[C@@H]4CCCO4)n3)cc2)CC1", "growth": "-6.65% (active)"}
{"smiles": "CCCCNCC(=O)Nc1ccc(C(=O)OCC)cc1", "growth": "86.9%"}
{"smiles": "Cc1ccc(O)c(C(=O)c2ccccc2Cl)c1", "growth": "112%"}
{"smiles": "Cn1cc(-c2cnn3c(N)c(Br)c([C@@H]4CCCNC4)nc23)cn1", "growth": "21.2%"}
{"smiles": "CC(=O)N1N=C(c2ccc(Nc3nc(NCCO)nc(NCCO)n3)cc2)CC1c1ccc(Cl)cc1", "note": "(stereo not given)", "growth": "117%"}
{"smiles": "O=C1CSC(c2c(Cl)cccc2Cl)N1c1nc(Cl)cc(=O)[nH]1", "note": "(stereo not given)", "growth": "161%"}
{"smiles": "Cc1ccc(Cl)cc1Nc1nc(C(F)(F)F)ccc1C(=O)N/N=C/c1c(Cl)cccc1Cl", "growth": "17.3%"}
{"smiles": "Clc1ccccc1-c1cnn2cc(-c3ccccc3)cnc12", "growth": "96.2%"}
{"smiles": "CC(C)(C)OC(=O)NCc1cccc(N=C=S)c1", "growth": "-24% (active)"}
{"smiles": "CC/C(=C(\\CC)c1ccc(OCCN(CC)CC)cc1)c1ccc(OCCN(CC)CC)cc1", "growth": "-3.52% (active)"}
{"smiles": "Cn1cc(-c2csc(-c3ccccc3)n2)c2cccnc21", "growth": "3.19% [100 µM] (active)"}
{"smiles": "C=C(C)[C@@H]1CC[C@]2(C(N)=O)CC[C@]3(C)[C@H](CC[C@@H]4[C@@]5(C)CC[C@H](O)C(C)(C)[C@@H]5CC[C@]43C)[C@@H]12", "growth": "1.17% [100 µM] (active)"}
{"smiles": "N#CC1=C(N)Oc2c(ccc3ccccc23)C1c1cc2ccccc2n2nnnc12", "note": "(stereo not given)", "growth": "-32.7% (active)"}
{"smiles": "CCCN(CCC)CCCNC(=O)c1cc2c(-c3ccc(OC)c(OC)c3)nn(C)c2s1", "growth": "-13.4% (active)"}
{"smiles": "CS(=O)(=O)Nc1cncc(-c2ccc3ncnc(Nc4cncc(Cl)c4)c3c2)c1", "growth": "71.5%"}
{"smiles": "CC(C)NC(=O)OCC#CCOC(=O)NC(C)C", "growth": "95.7%"}
{"smiles": "CC1CCCN(CCCCCOc2ccc3oc4ccccc4c(=O)c3c2)C1", "note": "(stereo not given)", "growth": "45.5%"}
{"smiles": "O=[N+]([O-])c1ccc2ncccc2c1Cl", "growth": "11.6%"}
